Measured values reported in the supplement of paper PMC12350171.
Structures can show the parent of a compound that is named as a salt. A number with no mark means an inactive call.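 The calls were made as follows: active = AUC significantly below DMSO controls by Student t-fit with adjusted P under 0.01; inactive = not significantly reduced.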

Test system: Haemophilus parainfluenzae
Assay: growth AUC normalised to DMSO control (fraction of control); higher = less growth inhibition, active = hit call of the paper
Details: 20 µM
Method in brief: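 Hemin and NAD were added to the medium for Haemophilus parainfluenzae. All pathogens, after two anaerobic passages, were inoculated at a starting OD578 of 0.01 into pre-reduced mGAM plates with 20 μM compound and 1% DMSO under breathable seals, and OD578 was read hourly for 24 h in three biological replicates. AUC of each growth curve was obtained with the trapezoidal rule up to the exponential-to-stationary transition and normalised to DMSO controls from the same plate.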

| Compound | growth AUC normalised to DMSO control |
| --- | --- |
| CC(=O)OCC(=O)[C@@]1(O)CC[C@H]2[C@@H]3CCC4=CC(=O)CC[C@]4(C)[C@H]3[C@@H](O)C[C@@]21C [Cortisol acetate] | 1.02 |
| COc1ccc2c(c1)C(=O)N(CCc1ccc(S(=O)(=O)NC(=O)NC3CCCCC3)cc1)C(=O)C2(C)C [Gliquidone] | 0.998 |
| CCCc1nc2c(C)cc(-c3nc4ccccc4n3C)cc2n1Cc1ccc(-c2ccccc2C(=O)O)cc1 [Telmisartan] | 1.03 |
| Cc1[nH]c(=O)c(C#N)cc1-c1ccncc1 [Milrinone] | 0.987 |
| COc1ccccc1OCC(O)COC(N)=O (stereo not drawn) [Methocarbamol] | 0.977 |
| CN1CCN(c2c(F)cc3c(=O)c(C(=O)O)cn(CCF)c3c2F)CC1 [Fleroxacin] | 0.0399 (active) |
| C[C@@H]1CN(c2c(F)c(N)c3c(=O)c(C(=O)O)cn(C4CC4)c3c2F)C[C@H](C)N1 [Sparfloxacin] | 0.0765 (active) |
| O=C(CCCN1CCC(O)(c2ccc(Br)cc2)CC1)c1ccc(F)cc1 [Bromperidol] | 1.02 |
| CNCC(O)c1ccc(O)c(O)c1 (stereo not drawn) [Racepinephrine hydrochloride] | 1.06 |
| CC1(C)OC(=O)NC1=O [Dimethadione] | 1 |
| CCN(CC)CCNC(C(=O)OCCC(C)C)c1ccccc1 (stereo not drawn) [Camylofine chlorhydrate] | 0.98 |
| O=C(Cn1ccnc1[N+](=O)[O-])NCCO [Etanidazole] | 0.929 |
| N=C(N)N/N=C/c1c(Cl)cccc1Cl [Guanabenz acetate] | 0.972 |
| CC(C)C(=O)Nc1ccc([N+](=O)[O-])c(C(F)(F)F)c1 [Flutamide] | 1.09 |
| Cc1ccc(S(=O)(=O)NC(=O)NN2CC3CCCC3C2)cc1 (stereo not drawn) [Gliclazide] | 0.996 |
| CC(=O)OCC(=O)[C@@]1(O)[C@H](C)C[C@H]2[C@@H]3CCC4=CC(=O)C=C[C@]4(C)[C@@]3(F)[C@@H](O)C[C@@]21C [Dexamethasone acetate] | 1.03 |
| COc1ccc(Cl)cc1C(=O)NCCc1ccc(S(=O)(=O)NC(=O)NC2CCCCC2)cc1 [Glibenclamide] | 0.952 |
| Cn1cnc([N+](=O)[O-])c1Sc1ncnc2[nH]cnc12 [Azathioprine] | 1.11 |
| CCOC(=O)c1ccc(N)cc1 [Benzocaine] | 1.02 |

| Compound | growth AUC normalised to DMSO control |
| --- | --- |
| CCN1CCC[C@H]1CNC(=O)c1c(OC)ccc(Br)c1OC [Remoxipride hydrochloride] | 1.04 |
| CC[C@@H](CO)NCCN[C@@H](CC)CO [Ethambutol dihydrochloride] | 0.809 |
| CN(C)CCC(c1ccc(Cl)cc1)c1ccccn1 (stereo not drawn) [Chlorpheniramine maleate] | 0.995 |
| CN(Cc1ccc(C(C)(C)C)cc1)Cc1cccc2ccccc12 [Butenafine hydrochloride] | 0.913 |
| CC=C(C)C(=O)OC1C(OC(C)=O)C2(CO)C(O)CC3(C)C(=CCC4C5(C)CCC(OC6OC(C(=O)O)C(OC7OC(CO)C(O)C(O)C7O)C(O)C6OC6OC(CO)C(O)C(O)C6O)C(C)(CO)C5CCC43C)C2CC1(C)C (stereo not drawn) [Beta-Escin] | 1.01 |
| CCN(CC)CCc1nc(-c2ccccc2)no1 [Oxolamine citrate salt] | 1.05 |
| Cc1ncc([N+](=O)[O-])n1CC(O)CCl (stereo not drawn) [Ornidazole] | 1 |
| CO[C@@H]1[C@@H](O[C@@H]2O[C@H](C)[C@@H](O[C@H]3C[C@@](C)(O)[C@@H](OC(=O)CC(C)C)[C@H](C)O3)[C@H](N(C)C)[C@H]2O)[C@@H](CC=O)C[C@@H](C)[C@@H](O)/C=C/C=C/C[C@@H](C)OC(=O)C[C@H]1OC(C)=O [Josamycin] | 0.0327 (active) |
| CCCCNc1cc(C(=O)O)cc(S(N)(=O)=O)c1Oc1ccccc1 [Bumetanide] | 0.991 |
| COc1cc(NS(=O)(=O)c2ccc(N)cc2)nc(OC)n1 [Sulfadimethoxine] | 0.98 |
| O=c1oc2ccccc2c(O)c1Cc1c(O)c2ccccc2oc1=O [Dicumarol] | 1.31 |
| Cc1nc2n(c(=O)c1CCN1CCC(c3noc4cc(F)ccc34)CC1)CCCC2 [Risperidone] | 1 |
| Cc1cccc(C)c1OCC(C)N (stereo not drawn) [Mexiletine hydrochloride] | 1.02 |
| CN(C)CCn1nnnc1SCC1=C(C(=O)O)N2C(=O)[C@@H](NC(=O)Cc3csc(N)n3)[C@H]2SC1 [Cefotiam hydrochloride] | 0.0401 (active) |
| CC(=O)OCC(=O)NCCCOc1cccc(CN2CCCCC2)c1 [Roxatidine acetate hydrochloride] | 0.971 |
| CC(C)COCC(CN(Cc1ccccc1)c1ccccc1)N1CCCC1 (stereo not drawn) [Bepridil hydrochloride] | 0.771 |
| COc1ccc2c(c1)c(CC(=O)O)c(C)n2C(=O)c1ccc(Cl)cc1 [Indomethacin] | 0.975 |
| Fc1ccc([C@@H]2CCNC[C@H]2COc2ccc3c(c2)OCO3)cc1 [Paroxetine hydrochloride] | 0.998 |
| CO[C@H]1/C=C/O[C@@]2(C)Oc3c(C)c(O)c4c(O)c(c(/C=N/N5CCN(C6CCCC6)CC5)c(O)c4c3C2=O)NC(=O)/C(C)=C\C=C\[C@H](C)[C@H](O)[C@@H](C)[C@@H](O)[C@@H](C)[C@H](OC(C)=O)[C@@H]1C [Rifapentine] | 0.0302 (active) |
